Sampled rows, rich in hits. Any-hit rate of the full collection: about 21%.
Pf growth 96h = inhibits malaria parasite growth, 96 h | P. falciparum luciferase reporter growth, 96 h | Potency, µM (top dose mostly 28.7 µM), for the others: top-dose activity change, negative = inhibition, hits mostly inhibitors | 6.9% of 320,000 active; note: potency is the fitted concentration of half-maximal effect; % is set by controls: 0 for no effect and ±100 for the full control effect
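Erythrocytes infected with luciferase-expressing P. falciparum were dispensed at 2% hematocrit and 0.05% parasitemia (final), then incubated with compounds 96 hours at 37 C in 5% CO2. Luminescence after detection reagent addition reported growth.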
HCMV inh = human cytomegalovirus inhibition; HFF cells, HCMV-luciferase reporter, 72 h; stronger effect = lower value; activity change, negative = inhibition, % at 57.5 µM; 4.5% of 410,000 active; AID 1259415; in the data active = activity change below about -60%; inconclusive = no clear call, values can overlap the other calls; inactive = above about -39%; note: % is set by controls: 0 for no effect and ±100 for the full control effect
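Compounds were evaluated in HFFs infected with an HCMV luciferase reporter virus (MOI 1 PFU/cell). Luciferase in lysates collected 72 h post infection served as the replication measure.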
HCV inh = inhibitors of hepatitis C virus infection | AID 651820 | 3.4% of 340,000 active | Huh7.5.1 HCVcc-Cre infection, luciferase reporter, 44 h | Potency, µM (doses to about 41.8 µM), without a hit: at the top dose activity change, negative = inhibition, usual class: inhibitors; note: potency is the fitted concentration of half-maximal effect; % is set by controls: 0 for no effect and ±100 for the full control effect
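HCVcc-Cre virus at an moi near 0.5 was added right after compound to cells cultured 4 h from seeding (1,000 cells/well). Luciferase activity was determined 44 h later, 15 min after substrate addition at RT.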
Shiga inhibitor = blocks Shiga toxin action in Vero cells. Vero cells, Shiga toxin protein synthesis inhibition reporter. AID 2315. inhibition, % at 38.7 µM. 9.2% of 290,000 active; in the data active = inhibition mostly above about 28%, no sharp cut-off; inactive = mostly below about 43%; note: 0% is about no effect
Cycloheximide cs = counter-screen for Shiga toxin inhibitors: cycloheximide protein synthesis inhibition | cell reporter, cycloheximide protein synthesis inhibition counterscreen | max response, % | 12% of 300,000 active | AID 2314; in the data active = max response mostly above about 13%, no sharp cut-off; inactive = mostly below about 14%; note: read at 38.3 µM for the half of the compounds with a filed dose; 0% is about no effect
Pf growth 48h = inhibits P. falciparum growth in the first generation, 48 h; P. falciparum luciferase growth in erythrocytes, 48 h; Potency, µM (top dose mostly 28.7 µM), for inactives: at the top dose activity change, negative = inhibition, actives largely listed as inhibitors; 5.9% of 310,000 active; note: potency is the fitted concentration of half-maximal effect; % is set by controls: 0 for no effect and ±100 for the full control effect
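Parasite viability was followed by luminescence of a genomically integrated firefly luciferase. Cultures held 0.1% parasitemia at 2% hematocrit (final), incubated under 5% CO2 at 37 C.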
* hit, by the source's call; i = inactive; ? = inconclusive; / = no result given; + = active, no number; [ ] = remark or other dose. Unless noted, calls come from the whole dose curve; as a rule, active = well fitted inhibition curve with a large enough effect; inconclusive = small, poorly fitted or top-dose-only effect, or another doubt; inactive = no such curve, though single readings can be large or run the other way.

SMILES	Pf growth 96h	HCMV inh	HCV inh	Shiga inhibitor	Cycloheximide cs	Pf growth 48h
COc1ccc(-c2cc(-c3cc(F)ccc3O)[nH]n2)cc1OC	?	107	?	78*	38*	32%
O=C(Cc1cccc2ccccc12)N/N=C/c1ccc(Sc2nc3ccccc3s2)o1	?	-31	10µM*	5	5	?
CCC(C)NC(=O)c1ccc2c(Cl)c3c(nc2c1)CCC3 (stereo unspecified)	6%	-24	-8%	53*	28*	66%
COc1cccc(NC(=O)Nc2cccn(Cc3ccccc3)c2=O)c1	0%	-27	?	7	7	?
O=C(O)c1ccc(/C=C/C(=O)c2ccc3c(c2)OCCCO3)cc1	102%	i	1%	92*	105*	54%
CC1CCC2(CC1)NC(=O)N(NC(=O)CCl)C2=O (stereo unspecified)	?	-63*	-7%	-3	1	0%
COc1ccc(CNC(=O)CSc2ncc3c(n2)-c2ccc(Cl)cc2N(Cc2ccc(F)cc2)S3(=O)=O)cc1OC	/	17	/	/	/	/
CS(=O)(=O)Nc1ccc(N2CCN(c3ccc(C(F)(F)F)cn3)CC2)nc1	3%	?	11µM*	-10	-2	1%
N=c1ccn2c(n1)O[C@H]1[C@@H](CO)[C@H](O)O[C@H]12	47%	-98*	?	/	/	-14%
[O-][n+]1ccccc1C(O)CSc1ccccc1 (stereo unspecified)	/	-27	/	/	/	/
CC(=O)Nc1ccc(S(=O)(=O)c2ccc(N)cc2)cc1N	23%	?	13%	-16	-3	/
CC(C)c1cc(C(=O)NC2CCCc3c2cnn3-c2ccccc2F)no1 (stereo unspecified)	22%	-88*	11µM*	13	18	8%
Cc1ccc(C)c(C(O)c2ncc(-c3ccc(C(F)(F)F)cc3)[nH]2)c1 (stereo unspecified)	/	-10	/	/	/	/
CC(C)(C)C1CCc2c(sc(NC(=O)c3cccs3)c2C(N)=O)C1 (stereo unspecified)	-5%	?	-15%	63*	32*	187%
COC(=O)c1nc(NC(=O)C(C)C)n[nH]1	5.9µM*	-18	-6%	9	-4	?
O=C(NC1(O)C(=O)c2ccccc2C1=O)c1c(Cl)cccc1Cl	33%	11	9%	-6	-4	2.9µM*
CNc1nc(NC)nc(NNC(=O)c2ccccc2)n1	/	-36	31%	/	/	/
Cc1cc(-c2ccccc2)nc(SCC(=O)c2cccc([N+](=O)[O-])c2)n1	?	8	13µM*	-19	-3	?
Cc1noc(C)c1COc1ccccc1C(=O)NC(C)CCc1ccccc1 (stereo unspecified)	/	-24	1%	/	/	/
O=C(COC(=O)c1c(Cl)cccc1Cl)NCC1CCCO1 (stereo unspecified)	/	3	0%	/	/	/
Cc1cc(C)c(S(=O)(=O)NCc2cn3ccccc3n2)c(C)c1	45%	-34	9%	-5	8	0%
CCc1ccc(-n2nc3cc(C)c(NC(=O)c4ccccc4C)cc3n2)cc1	/	12	/	/	/	/
COCCNC(=O)c1[nH]c2cc(C)ccc2c1Sc1ccc(Cl)cc1	/	-2	/	/	/	/
C=CC[C@H](CC(=O)OC(C)(C)C)C(=O)OC[C@@H]1CCCN1C(=O)[C@H](CC=C)CC(=O)N[C@H](CO)Cc1ccccc1	/	-18	?	/	/	/
CCOc1ccc(C2c3[nH]c4ccccc4c3CCN2C(=O)Cc2cccc(OCC)c2OCC)cc1 (stereo unspecified)	/	16	/	/	/	/
SMILES	Pf growth 96h	HCMV inh	HCV inh	Shiga inhibitor	Cycloheximide cs	Pf growth 48h
C=CCN1C(=O)/C(=C2/Sc3ccc(OC)cc3N2CC)SC1=S	?	32	-1%	/	-2	-12%
COC(=O)c1n[nH]n(-c2cc(Cl)cc(Cl)c2)c1=O	?	53	7%	-7	0	?
CCCCNC(=O)c1cc2c(=O)n(CC)c3ccccc3c2s1	6.6µM*	1	?	-4	-7	2%[0.00184 µM]
Cc1ccc2c(=O)c(C(=O)c3ccccc3)cn(CC(=O)NCc3ccccc3)c2n1	/	18	/	/	/	/
CCOC(=O)c1c(-c2ccc(C)o2)csc1NC(=O)CSc1nncs1	31%	?	?	-13	2	10µM*
O=C(CCCCCN1C(=O)CCC1=O)Nc1ncn[nH]1	/	-103*	-27%	-10	-1	1%
CCCC(C)C(=O)Nc1ccc2c(c1)OCCO2 (stereo unspecified)	-5%	-23	7%	86*	50*	74%
NC(=O)COC(=O)c1c2c(nc3ccccc13)CCC2	-4%	32	-3%	-3	-6	218%
Clc1ccc(-c2cnnc(-c3ccccn3)n2)cc1	/	26	-7%	/	/	/
O=C(Nc1ccc2[nH]ccc2c1)c1ccc(F)cc1	471%	117	-10%	16	13*	165%
C[C@@]12C(=O)N(CCc3c[nH]c4ccccc34)CC(=O)N1[C@H]1c3ccccc3OC[C@@H]1[C@@H]2c1ccccc1	6.6µM*	3	?	/	/	12µM*
CCN1CCN(CCCN(Cc2ccco2)C(=S)Nc2ccc(C)c(Cl)c2)CC1	12%	69	8.9µM*	-6	-3	?
COc1ccc(C2c3c(c(C)c(C)oc3=O)Oc3c(C)c(C)oc(=O)c32)cc1	10%	-9	-3%	/	/	30%
O=C(N/N=C/C=C/c1ccccc1)c1cccc(Br)c1	?	3	?	25	9	0%
CCNS(=O)(=O)c1ccc(CCC(=O)NCc2ccccn2)cc1	19%	-17	18%	/	5	0%
Cc1cccc(NC(=O)c2ccc(-n3cnc4cccnc43)cc2)c1C	/	-9	/	/	/	/
OC(COC(c1ccccc1)c1ccccc1)CN1CCN(c2cccc(Cl)c2)CC1 (stereo unspecified)	-7%	11	?	-7	-5	?
CCOC(=O)C1=C(COC(=O)[C@H](C)NS(=O)(=O)c2ccc(NC(C)=O)cc2)NC(=O)NC1C (stereo partly specified)	5%	-28	9%	/	/	5%
CCCc1cc(C(=O)Nc2cccnc2)no1	?	41	3%	89*	72*	/
COc1ccc2oc(C(=O)OCC(=O)NCc3ccco3)c(C)c2c1	28%	13	?	/	/	28%
Cc1cccc(CCNCc2cc3ccc(C)cc3[nH]c2=O)c1	-17%	27	-1%	-8	-3	-9%
Cc1csc(NC(=O)C(C)Oc2ccc(Cl)cc2C)n1 (stereo unspecified)	?	0	?	/	/	13µM*
COC(=O)c1ccccc1NC(=O)c1ncoc1-c1ccco1	/	-27	/	/	/	/
CC(=O)c1cccc(NC(=O)c2cc(-c3ccc(C)cc3)on2)c1	65%	4	-15%	+	30*	144%

Source: PubChem BioAssay
